Holding throughout (set-up): scale not given: direction of the effect not stated beside the values
Test [1] has as its target Protein translocase subunit SecA (Escherichia coli (strain K12)) (UniProt P10408). Nature of the test: Assay to Identify E. coli SecA ATPase Inhibitors. Format: functional. The conditions noted are these: 30 µM.
For test [2], the target named is T1, Ubiquitin-activating enzyme e1, putative (Leishmania donovani (strain BPK282A1)) (UniProt E9BSI1).
T1 sequence (whole entry): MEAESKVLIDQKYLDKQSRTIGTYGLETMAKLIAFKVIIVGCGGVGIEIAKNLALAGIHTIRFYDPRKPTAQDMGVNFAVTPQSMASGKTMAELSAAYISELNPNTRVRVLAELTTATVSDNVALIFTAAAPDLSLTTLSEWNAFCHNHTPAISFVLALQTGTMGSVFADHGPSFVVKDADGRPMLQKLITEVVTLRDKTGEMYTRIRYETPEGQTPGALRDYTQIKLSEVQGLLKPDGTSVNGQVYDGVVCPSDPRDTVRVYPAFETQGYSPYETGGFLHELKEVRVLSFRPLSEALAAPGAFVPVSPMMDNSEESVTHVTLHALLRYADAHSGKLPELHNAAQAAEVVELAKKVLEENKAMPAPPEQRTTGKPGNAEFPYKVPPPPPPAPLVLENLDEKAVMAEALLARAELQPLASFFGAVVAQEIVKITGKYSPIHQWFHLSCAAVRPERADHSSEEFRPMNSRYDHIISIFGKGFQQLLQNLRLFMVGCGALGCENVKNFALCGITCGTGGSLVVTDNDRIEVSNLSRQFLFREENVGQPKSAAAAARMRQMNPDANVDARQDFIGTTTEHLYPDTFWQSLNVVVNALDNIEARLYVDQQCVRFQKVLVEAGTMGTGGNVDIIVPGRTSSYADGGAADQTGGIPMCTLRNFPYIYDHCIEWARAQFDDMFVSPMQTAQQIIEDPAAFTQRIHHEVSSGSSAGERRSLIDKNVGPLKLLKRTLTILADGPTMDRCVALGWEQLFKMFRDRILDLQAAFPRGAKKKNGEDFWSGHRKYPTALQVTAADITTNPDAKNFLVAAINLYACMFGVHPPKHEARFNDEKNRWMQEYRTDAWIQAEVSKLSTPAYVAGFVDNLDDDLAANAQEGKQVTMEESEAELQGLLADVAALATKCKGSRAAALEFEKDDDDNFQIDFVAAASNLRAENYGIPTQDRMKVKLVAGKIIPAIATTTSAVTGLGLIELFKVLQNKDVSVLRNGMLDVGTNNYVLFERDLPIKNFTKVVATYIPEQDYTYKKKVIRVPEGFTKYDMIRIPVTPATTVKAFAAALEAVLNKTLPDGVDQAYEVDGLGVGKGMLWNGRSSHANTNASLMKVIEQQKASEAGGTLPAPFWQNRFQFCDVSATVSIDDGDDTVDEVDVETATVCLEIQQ
Nature of the test: Leishmania donovani Ubiquitin Activating Enzyme (LdE1). Format: functional. The settings on record: 30 µM.

Test [3] addresses AMP-activated protein kinase, AMPK (Homo sapiens) (UniProt P54646+O43741+P54619+Q9UGJ0+Q9Y478+Q13131+Q9UGI9). The test is described as follows: AMP-dependent Kinase enzyme assay. An in vitro enzyme assay that detects ADP turnover that is directly proportional to AMPK activity. This uses naive AMPK that is activated during the assay with MK-8722. The class given is functional. The settings on record: 30 µM.

Test [4] deals with Sialic acid-binding Ig-like lectin 9 (Homo sapiens) (UniProt Q9Y336). Nature of the test: Hs-Siglec9 ALPHAscreen SOP 20170721. The settings on record: 10 µM. Background: Bead proximity is the source of the signal in Alpha formats.
Sequence of Sialic acid-binding Ig-like lectin 9 (Homo sapiens) (Q9Y336 whole entry): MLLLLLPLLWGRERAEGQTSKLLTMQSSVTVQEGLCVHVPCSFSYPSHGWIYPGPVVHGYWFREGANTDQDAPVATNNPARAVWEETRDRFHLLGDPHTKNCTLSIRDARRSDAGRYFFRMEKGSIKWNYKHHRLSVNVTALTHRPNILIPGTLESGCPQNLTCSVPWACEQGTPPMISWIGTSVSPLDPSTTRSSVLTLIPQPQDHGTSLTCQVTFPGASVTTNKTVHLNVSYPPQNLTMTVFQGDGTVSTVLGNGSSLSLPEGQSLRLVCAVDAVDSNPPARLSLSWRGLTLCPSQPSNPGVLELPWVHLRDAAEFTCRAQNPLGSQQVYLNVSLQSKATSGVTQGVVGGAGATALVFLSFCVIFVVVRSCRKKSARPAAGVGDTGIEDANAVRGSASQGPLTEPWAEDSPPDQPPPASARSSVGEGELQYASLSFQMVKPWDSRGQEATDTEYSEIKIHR
For test [5], the system named is Trypanosoma cruzi. Nature of the test: Trypanosoma cruzi phosphomannomutase and mannose-1-phosphate guanylyltransferase assay. The class given is functional. The conditions noted are these: 10 µM.
Test [6] deals with T2, Arginase-2, mitochondrial (Homo sapiens) (UniProt P78540).
T2 sequence (whole entry): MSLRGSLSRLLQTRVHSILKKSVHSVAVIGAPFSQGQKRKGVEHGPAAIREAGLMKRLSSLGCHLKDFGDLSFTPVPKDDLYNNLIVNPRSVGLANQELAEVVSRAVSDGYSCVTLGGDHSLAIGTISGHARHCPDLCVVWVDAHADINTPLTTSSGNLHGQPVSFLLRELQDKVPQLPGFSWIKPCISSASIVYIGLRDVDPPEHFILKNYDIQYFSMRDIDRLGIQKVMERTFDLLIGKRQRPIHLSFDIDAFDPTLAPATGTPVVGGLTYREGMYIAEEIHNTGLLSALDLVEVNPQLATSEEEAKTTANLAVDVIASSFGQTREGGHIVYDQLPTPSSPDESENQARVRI
The test is described as follows: in vitro enzyme assay to detect the production of urea directly proportional to the activity of Arginase II. Also: in the data most compounds retested in dose-response had high values. The settings on record: 33.3 µM. Format: functional.

The target of test [7] is T3, Proteasome subunit beta (Trypanosoma cruzi) (UniProt O96673).
T3 sequence (whole entry): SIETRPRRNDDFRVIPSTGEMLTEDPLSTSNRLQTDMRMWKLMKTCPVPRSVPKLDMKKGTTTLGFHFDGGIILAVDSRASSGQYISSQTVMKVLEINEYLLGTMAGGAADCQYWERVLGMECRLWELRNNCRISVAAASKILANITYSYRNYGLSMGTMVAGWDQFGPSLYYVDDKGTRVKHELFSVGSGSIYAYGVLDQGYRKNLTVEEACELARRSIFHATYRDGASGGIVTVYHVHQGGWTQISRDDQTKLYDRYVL
Nature of the test: Trypanosoma cruzi proteasome chymotrypsin-like activity (TcProtChymo) assay. Also: in the data most compounds retested in dose-response had high values. The class given is functional. The conditions noted are these: 9.37 µM.

The species entered for test [8] is Homo sapiens. The test is described as follows: To identify inhibition of the IFN signalling (Jak-Stat) pathway via expression of an eGFP reporter gene under the control of an IFN-stimulated response element (ISRE) containing MxA promoter. The settings on record: 30 µM. Format: functional. Background: A reporter such as luciferase makes a cellular process visible.

Test [9] addresses T4, Tyrosyl-tRNA synthetase, putative (Trypanosoma cruzi (strain CL Brener)) (UniProt Q4DSP6).
T4 sequence (whole entry): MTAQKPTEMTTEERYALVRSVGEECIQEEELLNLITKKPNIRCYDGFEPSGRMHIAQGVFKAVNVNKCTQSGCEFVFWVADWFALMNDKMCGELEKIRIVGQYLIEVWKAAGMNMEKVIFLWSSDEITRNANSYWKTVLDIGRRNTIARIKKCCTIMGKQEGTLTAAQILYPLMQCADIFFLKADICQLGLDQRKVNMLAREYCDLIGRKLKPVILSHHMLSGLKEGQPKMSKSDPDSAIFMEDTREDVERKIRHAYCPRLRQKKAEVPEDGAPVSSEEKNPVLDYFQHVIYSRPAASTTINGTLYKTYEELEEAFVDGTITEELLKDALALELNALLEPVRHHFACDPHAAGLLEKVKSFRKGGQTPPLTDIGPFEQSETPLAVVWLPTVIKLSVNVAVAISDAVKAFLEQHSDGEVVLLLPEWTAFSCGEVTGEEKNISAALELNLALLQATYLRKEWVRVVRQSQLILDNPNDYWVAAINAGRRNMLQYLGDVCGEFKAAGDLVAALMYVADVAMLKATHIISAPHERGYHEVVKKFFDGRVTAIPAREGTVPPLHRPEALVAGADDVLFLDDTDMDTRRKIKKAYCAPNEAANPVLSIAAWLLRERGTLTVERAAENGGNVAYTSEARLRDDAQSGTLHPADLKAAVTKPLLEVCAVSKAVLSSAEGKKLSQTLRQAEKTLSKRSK
Nature of the test: Trypanosoma cruzi tyrosyl tRNA synthetase (TcYRS) _High Tyrosine SOP. Also: in the data most compounds retested in dose-response had high values. The conditions noted are these: 30 µM. The class given is functional.

Test [10] has as its target T4, Tyrosyl-tRNA synthetase, putative (Trypanosoma cruzi (strain CL Brener)). Nature of the test: Trypanosoma cruzi tyrosyl tRNA synthetase (TcYRS) SOP. The settings on record: 30 µM. Format: functional.
The target of test [11] is Chromo domain-containing protein 1 (Saccharomyces cerevisiae (strain ATCC 204508 / S288c) (Baker's yeast)) (UniProt P32657). The test is described as follows: ScCHD-1 Enzyme Inhibition Assay. Also: in the data most compounds retested in dose-response had high values. Format: functional. The settings on record: 30 µM.
Sequence of Chromo domain-containing protein 1 (Saccharomyces cerevisiae (strain ATCC 204508 / S288c) (Baker's yeast)) (P32657 whole entry, the tested form may be a part): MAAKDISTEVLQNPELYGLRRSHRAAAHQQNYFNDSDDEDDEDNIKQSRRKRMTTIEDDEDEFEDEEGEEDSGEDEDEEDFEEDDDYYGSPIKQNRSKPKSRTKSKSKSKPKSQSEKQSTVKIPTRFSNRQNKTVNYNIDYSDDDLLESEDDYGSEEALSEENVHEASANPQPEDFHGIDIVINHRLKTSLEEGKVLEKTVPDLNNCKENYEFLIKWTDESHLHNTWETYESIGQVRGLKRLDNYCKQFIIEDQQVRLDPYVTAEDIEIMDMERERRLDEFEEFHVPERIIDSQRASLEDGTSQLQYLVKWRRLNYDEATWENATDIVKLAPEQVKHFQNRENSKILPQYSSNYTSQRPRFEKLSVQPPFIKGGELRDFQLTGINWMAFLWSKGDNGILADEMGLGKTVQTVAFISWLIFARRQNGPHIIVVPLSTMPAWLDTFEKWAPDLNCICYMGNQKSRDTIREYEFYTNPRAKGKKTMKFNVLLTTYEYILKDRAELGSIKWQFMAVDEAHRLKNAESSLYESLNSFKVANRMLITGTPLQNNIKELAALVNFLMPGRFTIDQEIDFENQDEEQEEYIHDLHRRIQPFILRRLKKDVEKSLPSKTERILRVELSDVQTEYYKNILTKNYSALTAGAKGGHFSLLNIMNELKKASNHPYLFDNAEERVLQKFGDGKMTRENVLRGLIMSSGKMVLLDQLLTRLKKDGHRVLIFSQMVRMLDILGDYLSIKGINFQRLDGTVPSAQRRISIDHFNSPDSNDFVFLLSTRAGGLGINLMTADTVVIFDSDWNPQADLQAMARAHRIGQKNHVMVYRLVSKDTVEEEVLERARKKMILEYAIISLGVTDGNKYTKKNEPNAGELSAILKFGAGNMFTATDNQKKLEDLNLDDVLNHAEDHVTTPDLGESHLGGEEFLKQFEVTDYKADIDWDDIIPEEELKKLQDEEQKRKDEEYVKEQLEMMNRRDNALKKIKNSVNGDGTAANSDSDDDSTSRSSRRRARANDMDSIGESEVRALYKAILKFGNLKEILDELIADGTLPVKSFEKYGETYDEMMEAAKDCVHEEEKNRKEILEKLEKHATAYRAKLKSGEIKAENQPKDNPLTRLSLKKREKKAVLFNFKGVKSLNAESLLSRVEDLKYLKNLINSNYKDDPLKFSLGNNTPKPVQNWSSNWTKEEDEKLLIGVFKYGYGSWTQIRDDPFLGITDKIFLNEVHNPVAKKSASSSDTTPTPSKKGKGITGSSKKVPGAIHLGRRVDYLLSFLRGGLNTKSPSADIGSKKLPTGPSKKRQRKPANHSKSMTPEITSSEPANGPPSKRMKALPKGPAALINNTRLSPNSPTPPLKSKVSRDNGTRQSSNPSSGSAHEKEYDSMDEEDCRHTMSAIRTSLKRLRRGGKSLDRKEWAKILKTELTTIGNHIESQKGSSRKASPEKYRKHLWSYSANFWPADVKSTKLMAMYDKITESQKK

Molecules are shown by their SMILES. For some of these results: Measured potencies and affinities stand elsewhere.

Sequence of Protein translocase subunit SecA (Escherichia coli (strain K12)) (P10408 whole entry): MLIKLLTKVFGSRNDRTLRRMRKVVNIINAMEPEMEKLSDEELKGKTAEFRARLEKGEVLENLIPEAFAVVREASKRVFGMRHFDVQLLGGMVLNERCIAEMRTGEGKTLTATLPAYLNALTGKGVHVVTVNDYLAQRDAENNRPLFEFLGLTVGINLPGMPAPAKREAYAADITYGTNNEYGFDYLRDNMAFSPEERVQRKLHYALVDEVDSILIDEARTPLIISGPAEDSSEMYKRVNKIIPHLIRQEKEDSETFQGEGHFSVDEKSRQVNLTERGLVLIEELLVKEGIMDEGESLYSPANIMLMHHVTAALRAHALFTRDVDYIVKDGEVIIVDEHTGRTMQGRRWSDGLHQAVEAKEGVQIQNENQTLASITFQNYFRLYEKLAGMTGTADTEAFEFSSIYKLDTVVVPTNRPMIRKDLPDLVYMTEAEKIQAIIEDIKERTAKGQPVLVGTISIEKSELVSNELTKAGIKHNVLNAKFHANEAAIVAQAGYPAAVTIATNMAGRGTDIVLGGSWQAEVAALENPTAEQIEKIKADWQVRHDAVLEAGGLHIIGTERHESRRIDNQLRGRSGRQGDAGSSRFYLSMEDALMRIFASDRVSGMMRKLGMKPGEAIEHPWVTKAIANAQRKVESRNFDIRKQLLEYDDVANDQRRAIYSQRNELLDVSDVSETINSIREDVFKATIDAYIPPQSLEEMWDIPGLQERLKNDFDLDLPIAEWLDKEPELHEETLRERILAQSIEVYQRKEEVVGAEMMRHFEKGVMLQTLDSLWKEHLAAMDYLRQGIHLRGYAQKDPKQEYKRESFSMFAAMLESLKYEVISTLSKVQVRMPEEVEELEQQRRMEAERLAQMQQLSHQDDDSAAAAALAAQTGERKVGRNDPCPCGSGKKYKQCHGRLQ

Regarding `CN(Cc1nc(-c2ccco2)no1)C1CCCN(c2cccnn2)C1` (stereo unspecified), the Percent Effect in test [1] is -1.52%; in [2], 20.2%; in [3], -5.85%; in test [4], -5.93%; in test [5], 2.17%; in test [6] it was 1.14%. In addition, the Percent Effect in test [7] was 16.1%; in test [8], 11.9%; in [9], 6.4%; in test [10], 21.5%; in test [11] it was -10.1%.
For `Cc1oc(C(=O)O)cc1S(=O)(=O)Nc1c(F)cccc1-n1cccn1`, the Percent Effect in [1] was -5.09%; in test [2], 0%; in test [3], -0.737%; in [4], 4.46%; in test [5], 7.5%; in test [6], 0%. The Percent Effect in [7] is 11%; in test [8] it was 7.88%; in test [9] it was 2.73%; in test [10], 6.17%; in test [11] it was -3.81%.
As for `O=C1CC(c2cccnc2)C2(CCN(S(=O)(=O)C3CC3)CC2)N1` (stereo unspecified), the Percent Effect was -5.32% in test [1]; 8.11% in test [2]; 1.06% in test [3]; -2.02% in test [4]; 3.42% in test [5]; -4.78% in test [6]. Besides, the Percent Effect in test [7] is 15.3%; in test [8] it was -9.26%; in test [9], 4.32%; in [10], 12.8%; in test [11], 2.44%.
Take `CC(C)(C)C(=O)N1CCCC1c1nc(O)cc(-c2ccccn2)n1` (stereo unspecified): the Percent Effect in test [1] is -5.78%; in test [2], 25.7%; in test [3], 5.44%; in [4] it was 16.5%; in [5], 3.36%; in [6] it was -1.62%. Moreover, the Percent Effect is 11.9% in test [7]; 7.83% in [8]; 5.38% in test [9]; 24.7% in [10]; -13.5% in test [11].
For `COC(=O)c1sccc1S(=O)(=O)NCC1(O)CCOc2ccccc21` (stereo unspecified), the Percent Effect is -3.54% in test [1]; 0% in test [2]; 5.9% in test [3]; -3.21% in test [4]; -3.72% in [5]; 1.82% in [6]. The Percent Effect in test [7] was 1.77%; in test [8] it was 4.11%; in [9], 0%; in [10] it was 7.5%; in test [11], -4.1%.
As for `COc1ccc(C(=O)NS(=O)(=O)c2ccc(C#N)cc2C(F)(F)F)cc1`, the Percent Effect in [1] is -1.41%; in [2], -10.8%; in test [3] it was 20.6%; in test [4], 0.998%; in [5], 0.472%; in test [6], 6.41%. In addition, the Percent Effect is -3.06% in test [7]; 11.2% in test [8]; -2.46% in [9]; -1.24% in test [10]; -2.1% in test [11].
As to `Cc1cc(C(=O)N[C@@H]2CCNC[C@H]2O)ccc1Cl`, the Percent Effect is -1.58% in [1]; 5.41% in test [2]; 1.58% in test [3]; 10.1% in [4]; 6.56% in [5]; -1.91% in [6]. The Percent Effect was 11.4% in [7]; -9.87% in test [8]; 6.88% in test [9]; 4.88% in test [10]; -2.88% in test [11].
On to `Cc1cnn(CC2CCCN2Cc2nnsc2Cl)c1` (stereo unspecified), for which the Percent Effect in test [1] is -4.93%; in test [2], 0%; in [3], -0.946%; in test [4], -0.665%; in [5] it was -3.68%; in test [6] it was -2.66%. The Percent Effect in test [7] was 0.573%; in [8], 28.5%; in [9] it was 2.46%; in [10], -3.8%; in [11], 3.6%.
Regarding `Cc1ccc(CNC(c2ccccc2)c2nccn2C)cc1C` (stereo unspecified), the Percent Effect in test [1] was -0.655%; in test [2], 18.9%; in [3], -5.59%; in [4] it was 9.13%; in test [5], 2.32%; in test [6] it was -0.554%. Further, the Percent Effect in test [7] was 8.08%; in test [8] it was 30.7%; in [9], 10.9%; in test [10] it was 25.6%; in [11], -5.06%.
For `Cc1ccc(-c2nc(CNC3CCc4ncnn4C3)co2)c(C)c1` (stereo unspecified), the Percent Effect in [1] is -7.34%; in test [2], -41.6%; in [3] it was -3.33%; in test [4] it was 17.9%; in [5], 6.18%; in test [6], 0%. The Percent Effect in [7] came to 7.09%; in test [8] it was 9.71%; in test [9], 10.7%; in test [10], 19.5%; in [11] it was 80.3%.
`COCCN(Cc1nc2c(cnn2C)c(=O)[nH]1)Cc1ccco1`: the Percent Effect was -2.48% in [1]; 16.2% in [2]; -7.78% in test [3]; -3.6% in [4]; -4.43% in test [5]; 5.61% in test [6]. In addition, the Percent Effect in [7] was 12.6%; in test [8] it was 4.47%; in test [9], 9.36%; in test [10] it was 18.5%; in test [11] it was -4.09%.

The record behind these values is ChEMBL document CHEMBL3988442, “University of Dundee, Small-Polar-MMV Screening Library” (2021).
